# ELG1 DNA repair = inhibitors of ELG1-dependent DNA repair in HEK293T cells; HEK293T ELG1-luciferase reporter, luminescence, 16 h; DNA damage induced by 5-fluorouridine; Potency, µM (titrated, usually from 46.1 µM), for the others: at the highest dose activity change, negative = inhibition, actives largely listed as inhibitors; 330,000 compounds, 2.3% hits; AID 504467; also: potency is read from the fitted curve at half-maximal effect; nearly all actives have a fitted effect of over 55% in size
#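 Luminescence from the luciferase reporter, measured 30 min after ONE-Glo reagent at room temperature, was the read-out. Beforehand, 2,000 cells per well were exposed for 16 hr at 37 °C to 5-fluorouridine together with compound or vehicle.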
# TDP1 inh = blocks human tyrosyl-DNA phosphodiesterase 1. Q9NUW8. recombinant TDP1, AlphaScreen DNA substrate cleavage. Potency, µM (top dose mostly 130 µM), for inactives: at the highest dose activity change, negative = inhibition, actives largely listed as inhibitors. 350,000 compounds, 0.28% hits; also: potency is read from the fitted curve at half-maximal effect; nearly all actives have a fitted effect of over 40% in size
# Target sequence (Q9NUW8 whole entry, looked up): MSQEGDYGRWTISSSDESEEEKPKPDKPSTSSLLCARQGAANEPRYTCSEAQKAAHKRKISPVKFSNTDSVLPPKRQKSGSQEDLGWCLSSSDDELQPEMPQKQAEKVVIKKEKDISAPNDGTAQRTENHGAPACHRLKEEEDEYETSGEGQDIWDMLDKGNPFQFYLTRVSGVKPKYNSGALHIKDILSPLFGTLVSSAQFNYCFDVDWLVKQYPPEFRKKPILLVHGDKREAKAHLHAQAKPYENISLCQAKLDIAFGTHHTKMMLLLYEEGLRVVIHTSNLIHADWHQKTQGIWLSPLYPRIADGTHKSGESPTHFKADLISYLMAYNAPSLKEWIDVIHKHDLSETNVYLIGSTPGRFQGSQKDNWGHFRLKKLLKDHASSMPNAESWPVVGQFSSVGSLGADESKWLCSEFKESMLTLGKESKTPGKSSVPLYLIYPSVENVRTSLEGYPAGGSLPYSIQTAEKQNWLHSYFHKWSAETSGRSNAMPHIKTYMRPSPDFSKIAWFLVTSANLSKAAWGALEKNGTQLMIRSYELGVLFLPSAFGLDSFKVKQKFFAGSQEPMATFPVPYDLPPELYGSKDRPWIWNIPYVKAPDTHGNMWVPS
#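 Compounds were preincubated with Tdp1 (1 nM final) for 15 min at room temperature before substrate (15 nM final) started a 5 min reaction; beads (10 ug/ml final) were then added for 10 min before AlphaScreen detection.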
# DT40 TDP1 no CPT = qHTS for Inhibitors of human tyrosyl-DNA phosphodiesterase 1 (TDP1): qHTS in cells in absence of CPT; Potency, µM (top dose mostly 46.2 µM), for the others: at the highest dose activity change, negative = growth inhibition, most hits filed as inhibitors; AID 686978, 2013; DT40 Tdp1-/- hTDP1 cells, no CPT, ATP luminescence, 48 h; 420,000 compounds, 15% hits; also: potency is read from the fitted curve at half-maximal effect; nearly all actives have a fitted effect of over 55% in size
#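 Stably hTDP1-transfected Tdp1-null chicken DT40 cells were treated with library compounds minus camptothecin and grown for at least 48 hr at 37 °C, after which cellular ATP was quantified by luminescence.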
# DT40 TDP1 CPT = DT40-hTDP1 cell growth loss with CPT. chicken DT40 Tdp1-/-;hTDP1 cells + 20 nM CPT, ATP luminescence, 48 h. 420,000 compounds, 12% hits. Potency, µM (titrated, usually from 46.2 µM), for the others: at the highest dose activity change, negative = growth inhibition, most hits filed as inhibitors; also: potency is read from the fitted curve at half-maximal effect; nearly all actives have a fitted effect of over 55% in size
#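 Chicken DT40 Tdp1-/- cells complemented with human TDP1, 400 cells/well, exposed to compounds plus 20 nM camptothecin for at least 48 h at 37 C; viability read as ATP content by CellTiter-Glo luminescence.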
# Giardia kill = kills Giardia lamblia; AID 540267; 340,000 compounds, 0.15% hits; activity change, % at 7.66 µM, hits read low; Giardia lamblia trophozoite viability; in the data active = activity change below about -80%; inconclusive = between about -30% and that limit;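 also: parasites exposed to compound for two days anaerobically before the ATP read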
#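 Giardia lamblia trophozoites (100 cells/well) were incubated with compounds for 48 h at 37 deg C under anaerobic conditions. Viability was read as ATP content by one-step luminescence after 15-30 min at room temperature.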
# IL1B secr inh = blocks inflammasome-driven IL-1 beta release | THP-1 LPS/ATP IL-1B secretion, AlphaLISA, 16 h; stronger effect = lower value | AID 743279 | activity change, % at 57.5 µM | 360,000 compounds, 4.7% hits; in the data active = activity change below about -50%; inconclusive = mostly about -30% to -49%
#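 Secreted IL-1B measured by AlphaLISA bead assay after 16 h compound exposure of THP-1 cells; compounds (final up to 57.5 uM) added 1 h before LPS (250 ng/mL) and ATP (1.25 mM) stimulation; lower signal means less secretion.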
# * hit, by the source's call; ? = inconclusive; · = not tested or not shown; ! = not active in a repeat; [ ] = dose if it differs, or a comment. Rows were chosen to be rich in hits. Some 19% of all compounds tested hit in one or more screens of this group. Unless noted, calls follow the shape of the dose curve; as a rule, active = well fitted curve in the direction sought with a large enough effect; inconclusive = small, poorly fitted or top-dose-only effect, or another doubt; inactive = no such curve, though single readings can be large; an effect the other way counts as inactive or inconclusive. % is scaled to controls: 0 for no effect and ±100 for the full control effect.
SMILES,ELG1 DNA repair,TDP1 inh,DT40 TDP1 no CPT,DT40 TDP1 CPT,Giardia kill,IL1B secr inh
CC1(S(=O)(=O)O)CC(=O)c2ccccc2C1=O (stereo unspecified),-7%,·,5.2µM*,7.3µM*,0,?
O=C(COc1ccc(Cl)cc1)Nc1ccc(Cc2ccncc2)cc1,0%,3%,?,?,-2,-71*
COc1cc2sc3ccc(-c4ccc(CN5CCOCC5)cc4)cc3c(=O)c2cc1OC,?,2%,13µM*,18µM*,?,-3
Cc1cccc(NC(=O)c2oc3ccc(S(=O)(=O)N4CCOCC4)cc3c2C)c1C,?,2%,23µM*,?,-2,-6
Cc1ccc(NC(=O)CN2C(=O)NC3(CCCC3)C2=O)c(Cl)c1,14%,0%,-20%,?,1,-3
O=C(NC1CCN(Cc2ccccc2)CC1)c1ccc(Cl)cc1Cl,-15%,3%,?,2%,18,-2
COCC(=O)NCCSc1c(C)[nH]c2ccccc12,-9%,8%,8%,2%,2,-4
Cc1[nH]c2ccccc2c1C(=O)CN1C(=O)NC2(CC(C)CC(C)(C)C2)C1=O (stereo unspecified),?,8%,?,15µM*,3,-21
COc1ccc(/C=C/CN2CCC(n3nccc3NC(=O)C3CCCC3)CC2)cc1,11%,1%,-26%,-13%,-7,?
CCOc1ccc(-c2cc(-c3nc(-c4cc(OC)c(OC)c(OC)c4)no3)[nH]n2)cc1,·,8%,9.2µM*,9.2µM*,·,·
CCOC(=O)c1ccccc1NC(=O)CSc1nnnn1C,8%,1%[56.1 µM],-3%,-7%,11,-12
Cc1ccc2nc(-c3ccc(NS(=O)(=O)c4ccc(F)cc4)cc3)sc2c1,?,-4%,?,?,-23,-103*
COCCOC(=O)c1c(C)n(C)c2ccc(OC(=O)c3ccccc3OC)cc12,4%,·,16µM*,-24%,37,-11
Cc1csc2c(N3CCN(C(=O)c4ccc(C(C)(C)C)cc4)CC3)ncnc12,15µM*,5%,4.1µM*,?,22,-9
CCCOc1ccc(C(=O)N(Cc2cccs2)c2ccc(C)cc2)cc1,·,-6%,-25%,-22%,·,·
COc1ccc(C2NC(=O)Cc3cc(OC)c(OC)cc32)cc1OC (stereo unspecified),8%,-2%,-17%,-22%,4,0
Nc1cc(S(=O)(=O)Nc2ccccc2Cl)ccc1N1CCOCC1,?,-3%,?,?,11,11
CCN(CC)S(=O)(=O)c1ccc2c(c1)N(CC(=O)N1CCN(c3cccc(OC)c3)CC1)C(=O)CO2,·,6%,?,21µM*,·,·
CCCCOc1ccc(NC(=O)CSc2ccc(C(=O)O)cn2)cc1,·,-2%,11%,-2%,·,·
COc1cc2nc(N3CCN(C(=O)[C@H]4CCCO4)CC3)nc(N)c2cc1OC,·,8%,0%,36%,·,·
CCc1cc(=O)oc2cc(C)cc(OC(C)C(=O)NC3CCN(Cc4ccccc4)CC3)c12 (stereo unspecified),-2%,4%,?,?,22,-63*
Cc1c(O)ccc(C(=O)CN2CCN(Cc3ccccc3)CC2)c1O,0%,3%,-9%,-12%,15,3
O=C(Nc1cccc(S(=O)(=O)N2CCOCC2)c1)c1ccc(N2CCCC2=O)cc1,?,1%,1%,-3%,-6,-10
CC(=O)Nc1ccc(S(=O)(=O)N2CCN=C2SCc2ccccc2C)cc1,-10%,3%,16µM*,?,1,-3
COc1ccc(C(=O)n2nc(N)c3cc4ccc(C)cc4nc32)cc1OC,·,-4%,-18%,15%,·,·
COC(=O)c1c(-c2ccc3ccccc3c2)csc1NC(=O)Cc1ccc(OC)c(OC)c1,?,-2%,13µM*,-74%,2,?
Cc1cccc(N2CCN(S(=O)(=O)c3cc(C(=O)Nc4ccc(Oc5ccccc5)cc4)ccc3F)CC2C)c1 (stereo unspecified),·,8%,2.9µM*,2.1µM*,·,·
C=CCN(c1ccc(F)cc1)S(=O)(=O)c1cc(C(=O)NC2CCC(O)CC2)ccc1Cl (stereo unspecified),5%,2%,-28%,?,-14,0
CCCCC[C@H](O)/C=C/[C@H]1[C@H](O)CC(O)[C@@H]1C/C=C\CCCC(=O)O (stereo partly specified),·,9%,·,·,·,·
